ALDH1A1 inh – ALDH1A1 (human) enzyme inhibition; P00352; Purified ALDH1A1, NADH fluorescence, propionaldehyde substrate; Potency, µM (series often up to 75.3 µM), inactives show top-dose activity, negative = inhibition, usual class: inhibitors; 220,000 compounds, 7.3% hits; AID 1030;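 further: potency means the concentration at half of the fitted maximal effect; plate controls were no enzyme wells and a reference inhibitor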
HPGD inh – inhibitors of human 15-hydroxyprostaglandin dehydrogenase (HPGD); Potency, µM, for the others: at the top dose activity change, negative = inhibition, most hits filed as inhibitors; P15428; purified HPGD, NADH fluorescence kinetic, PGE2 substrate; 150,000 compounds, 4.3% hits; further: potency means the concentration at half of the fitted maximal effect
Target sequence (P15428 whole entry, looked up): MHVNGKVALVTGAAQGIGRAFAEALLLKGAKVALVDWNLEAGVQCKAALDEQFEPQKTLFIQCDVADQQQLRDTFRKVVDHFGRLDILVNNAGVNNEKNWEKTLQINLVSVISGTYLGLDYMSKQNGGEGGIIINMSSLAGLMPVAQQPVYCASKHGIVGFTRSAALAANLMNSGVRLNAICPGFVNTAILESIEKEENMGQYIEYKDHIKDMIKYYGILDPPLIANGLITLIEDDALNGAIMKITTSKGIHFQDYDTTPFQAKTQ
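NADH formation kinetics: reaction with 30 uM PGE2 and 1 mM NAD+ (final), 20 nM enzyme, Tris-HCl pH 8 with Tween 20, after 15 min compound preincubation at room temperature. Fluorescence change, last versus first of five reads.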
PNC assembly inh – blocks assembly of the perinucleolar compartment | PC3M PTB-GFP, PNC prevalence imaging, 16 h; hits give low values | activity change (PNC), negative = inhibition, % at 10 µM | 140,000 compounds, 3.1% hits;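 active means readout at or below -70, meaning at least 70% loss of cells showing the perinucleolar compartment, a nuclear body marking cancer cells; inconclusive means readout between -30 and a set limit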;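 further: plate controls were DMSO wells for no effect and camptothecin positive control wells for full effect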
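Compounds are pinned in duplicate onto adhered PC3M cells stably expressing GFP-tagged PTB and incubated 16 h at 37 C. Cells are then fixed, nuclei stained with Hoechst, and PNC-positive cells counted.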
KDM4E inh – blocks human JMJD2E demethylase activity. B2RXH2. JMJD2E catalytic domain, FDH-coupled NADH fluorescence (FDH is formaldehyde dehydrogenase). Potency, µM (series often up to 57.1 µM), without a hit: at the top dose activity change, negative = inhibition, most hits filed as inhibitors. 230,000 compounds, 1.6% hits. AID 2147;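 further: potency means the concentration at half of the fitted maximal effect; 0% = wells with enzyme and -100% = buffer wells without enzyme; nearly all actives have a fitted effect of over 50% in size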
Target sequence (B2RXH2 1-337 limits assumed): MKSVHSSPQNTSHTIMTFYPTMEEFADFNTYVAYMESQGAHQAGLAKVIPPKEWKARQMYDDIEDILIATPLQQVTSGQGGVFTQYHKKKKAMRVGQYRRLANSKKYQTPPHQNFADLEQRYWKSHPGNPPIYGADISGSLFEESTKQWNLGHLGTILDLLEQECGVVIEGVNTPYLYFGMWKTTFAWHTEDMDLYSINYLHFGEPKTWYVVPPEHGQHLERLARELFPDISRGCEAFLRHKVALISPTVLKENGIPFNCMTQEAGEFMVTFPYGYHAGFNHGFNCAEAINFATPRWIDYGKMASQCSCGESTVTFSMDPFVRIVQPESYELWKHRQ
The depositor's hits bear a star; ? = inconclusive; · = no result given; ! = not confirmed by another sample; [ ] = another dose, or the depositor's remark. Sampled rows, rich in hits. Any-hit rate of the full collection: about 11%. Unless noted, the call rests on the fitted dose curve; in most records, active means well fitted inhibition curve with a large enough effect (not every such curve was filed as active); inconclusive means small, poorly fitted or top-dose-only effect, or another doubt; inactive means no such curve, though single readings can be large or run the other way. Unless noted, on the % scale 0 is the no-effect control and ±100 the full control effect.

SMILES	ALDH1A1 inh	HPGD inh	PNC assembly inh	KDM4E inh
O=C(CCn1cnc(-c2ccccc2)c1-c1ccccc1)N/N=C/c1ccc(O)cc1	?	-14.8%	-5.9	-9.9%
COc1ccccc1CNC(=S)Nc1ccc2nc(N3CCN(C)CC3)cc(C)c2c1	-18.2%	·	·	?
CCC1CCCCN1Cc1nc2c(c(=O)n(C)c(=O)n2C)n1CCCc1ccccc1 (centres undefined)	?	-10.9%	?	4.9%
Cc1ccc(O)c(N=Nc2ccccc2)n1	?	22.4µM*!	·	-5.7%
O=C(O)/C=C\C(=O)Nc1ccc(N2CCN(c3ccc(Cl)cc3)CC2)cc1	11.2µM*	·	·	-29.5%
Cc1cc(C)c(S(=O)(=O)Nc2ccc3c4c(cccc24)CC3)c(C)c1	?	-13.4%	-88.4*	-11.4%
CC(C)N(C(=O)CN(C#N)c1nc(N(C)C)nc(N(C)C)n1)c1ccccc1	8.91µM*	-6.2%	?	-2.7%
CC(C)c1ccc(/C=N/Nc2ccc(C(=O)O)cc2)cc1	?	14.1µM*	-9.1	-9.4%
C/C(=C\c1ccco1)C1C(C#N)=C(N)OC2=C1C(=O)CC(C)(C)C2 (centres undefined)	12.6µM*	-16.3%	41.0	-10.6%
CCOC(=O)CCNC(=O)c1ccccc1Br	4.3%	17.8µM*	-0.3	6.5%
Cc1ccc(NC(=O)N2CCCN(Cc3ccc(F)cc3)C2)cc1C	-1.3%	-14.9%	?	88.1%
O=C(CCc1c[nH]c2ccccc12)NCC1CCCO1 (centres undefined)	9.2%	14.1µM*	?	-2.3%
CC1CC(C)CN(c2ccc([N+](=O)[O-])cc2-c2nn[nH]n2)C1 (centres undefined)	-12.1%	-8.7%	5.8	3.16µM*
CCN(CC)CC(=O)Nc1c(C)cc(C(C)(C)C)cc1C	-0.1%	25.1µM*	?	2.4%
COc1ccc(N2CCN(C(=O)CSc3ccccc3N)CC2)cc1	25.1µM*	?	?	-6.5%
C/C(CC(=O)Nc1ccc(F)cc1)=N\NC(=O)COc1ccccc1	?	-3.2%	64.5	10.6%
COc1ccc(OCC(=O)Nc2ccc(C)c(S(=O)(=O)N(C)C)c2)cc1	28.2µM*	·	·	-17.5%
O=S(=O)(Cc1ccccc1Cl)NCCc1ccccc1	7.0%	·	·	9.3%
NC(=O)C1CCN(C(=O)CSc2nc3ccccc3o2)CC1	18.6%	-6.0%	-127.9*	0.8%
CC1(OC(=O)CCc2ccccc2)C(=O)C=C2C=C3CCCN3C=C2C1=O (centres undefined)	2.5%[13.5 µM]	-10.1%	·	17.8µM*
COCCn1cnc2c(c1=O)c1nc3ccccc3nc1n2/N=C/c1ccc(OC)c(OC)c1	-0.2%	·	·	12.2%
COc1ccc(S(=O)(=O)N2CCCN(CC(=O)Nc3ccc(OC)c(Cl)c3)CC2)cc1	1.58µM*	-15.9%	4.7	-13.8%
CC(C)CN(C[C@@H](O)[C@H](Cc1ccccc1)NC(=O)O[C@H]1CCOC1)S(=O)(=O)c1ccc(N)cc1	6.7%	-4.6%	·	·
CCOC(=O)/C(C(=O)Nc1ccc(Cl)cc1Cl)=C1/NC(C)(C)Cc2ccccc21	12.6µM*	-16.8%	-7.7	-14.1%
CO[C@H]1C[C@@H]2CC[C@@H](C)[C@@](O)(O2)C(=O)C(=O)N2CCCC[C@H]2C(=O)OC([C@H](C)C[C@@H]2CC[C@@H](O)[C@H](OC)C2)CC(=O)[C@H](C)/C=C(\C)[C@@H](O)[C@@H](OC)C(=O)[C@H](C)C[C@H](C)/C=C/C=C/C=C/1C (some centres undefined)	17.8µM*!	-9.7%	·	·
SMILES	ALDH1A1 inh	HPGD inh	PNC assembly inh	KDM4E inh
NC(=S)N=Nc1c(O)n(Cc2ccc(F)cc2)c2ccccc12	1.41µM*	·	49.7	16.3%
CCOC(=O)N1CCC(N2C(=O)c3ccc(C(=O)NCc4ccco4)cc3C2=O)CC1	11.9µM*	-12.5%	-119.3*	-1.2%
C=C(C)Cn1c(SCC(=O)N/N=C/c2c(O)ccc3ccccc23)nc2ccccc2c1=O	5.1%	-21.2%	-121.5*	-4.9%
Cc1cccc(N2C(=O)CC(N3CCN(c4ccccn4)CC3)C2=O)c1 (centres undefined)	-5.9%	·	·	4.4%
CC(=O)Nc1c(C(=O)N2CCCCCC2)cnn1-c1ccccc1Cl	3.0%	14.1µM*	121.2	1.7%
COC(=O)[C@@]1(Cc2ccccc2)[C@H]2c3cc(C(=O)N4CCCC4)n(Cc4ccccn4)c3C[C@H]2CN1C(=O)c1ccccc1	-5.0%	-9.5%	·	-9.9%
Cc1nc(CS(=O)(=O)c2ccc(Cl)cc2)cc(Sc2ccc(Cl)cc2)n1	?	?	23.1	2.2%
CCn1c(CNC(=O)c2ccco2)nnc1SCC(=O)c1ccccc1	6.9%	·	·	3.1%
CCOC(=O)Cc1csc(NC(=O)c2ccc(S(=O)(=O)N3CCCC3)cc2)n1	11.2µM*	-12.6%	25.6	-2.7%
Cc1noc(C)c1COC(=O)CCCc1c[nH]c2ccccc12	14.1µM*	?	6.4	?
CCOC(=O)C(NCCOC)(NC(C)=O)C(F)(F)F (centres undefined)	·	·	·	0.1%
O=C1c2ccccc2C(O)(c2ncc[nH]2)N1CCc1ccccc1 (centres undefined)	14.1µM*	-9.7%	7.9	-1.2%
COc1ccc(C(=O)/C(=C/O)N=Nc2ccc(F)cc2)cc1	3.98µM*	·	·	8.5%
Cc1c(Cl)cccc1NC(=S)NC1CCN(C(C)C)CC1	9.2%	·	·	13.3%
OCCNc1ncnc2c1ncn2[C@@H]1O[C@@H](CO)[C@H](O)[C@@H]1O	-6.2%[13.5 µM]	-7.6%	·	·
N#Cc1ccc(-c2ccc(OCC(=O)NCCCN3CCCC3=O)cc2)cc1	-9.2%	·	·	?
Nc1ncnc2c([C@@H]3O[C@@H](CO)[C@H](O)[C@@H]3O)nsc12	-12.5%[13.5 µM]	-5.1%	·	·
CC(NCc1ccc2c(c1)OCO2)C(=O)NC1CCCCC1 (centres undefined)	35.5µM*	·	·	2.4%
N#CCNc1ccc([N+](=O)[O-])cc1C#N	·	·	·	3.4%
CCOC(=O)C(C)Oc1ccc(NC(=O)C(Cl)Cl)cc1 (centres undefined)	·	·	·	-0.6%
Cc1[nH]n(-c2ccc(Cl)cc2)c(=O)c1/C=N/c1nnc(-c2ccccc2)s1	-7.8%	28.2µM*	45.3	-19.1%
CCCS(=O)(=O)N1CCCC(C(=O)NC2CCCC(C)C2C)C1 (centres undefined)	-3.8%	-5.9%	-82.0*	-4.2%
O=C(CN(CC1CCCO1)C(=O)CCC(=O)Nc1ccccn1)NCc1ccccc1 (centres undefined)	3.4%	-15.8%	-100.0*	2.0%
CC(C)=CCC/C(C)=C/CO/N=C1/C[C@@H](O)[C@@H](O)[C@@H]2[C@@H]3C(=O)N([C@@H](C)c4ccccc4)C(=O)[C@H]3CC[C@@H]12	-5.5%[13.5 µM]	·	·	·
COc1ccc(CNc2cc(-c3ccoc3)ncn2)c(OC)c1	25.1µM*	·	·	·
SMILES	ALDH1A1 inh	HPGD inh	PNC assembly inh	KDM4E inh
C=C(C)COc1ccc2c(c1)CCC1C2CC[C@]2(C)C(=O)/C(=N/O)CC12 (some centres undefined)	7.5%[13.5 µM]	2.0%	·	·
Cc1nc(SCC(=O)O)c(C#N)c2c1CCCC2	·	·	·	-6.5%
NCCSCCc1ccccc1	6.5%[13.5 µM]	-5.8%	·	·
Nc1c(C(=O)NCC2CCCO2)sc2nc3c(c(-c4ccco4)c12)CC/C3=C\c1ccco1 (centres undefined)	?	20µM*	?	7.08µM*
CS(=O)(=O)Nc1cccc(-c2cncnc2NCc2ccccc2)c1	-1.5%	·	·	·
CCC(c1nnnn1Cc1ccccc1)N(Cc1ccco1)Cc1cc2cc(OC)ccc2[nH]c1=O (centres undefined)	?	-22.8%	-7.1	?
CCCCN(CC)C(=O)CSc1cc(=O)n(C)c2ccccc12	?	7.08µM*	28.0	?
O=C(NCCCN1CCCC1=O)C1CCN(S(=O)(=O)N2CCOCC2)CC1	?	-10.0%	-83.8*	-0.5%
Oc1ccc(N2CCN(C(c3ccccn3)c3nnnn3C3CCCC3)CC2)cc1 (centres undefined)	25.1µM*	-27.5%	338.0	?
O=C(CSc1nc2c(c(C(F)(F)F)n1)CCc1ccccc1-2)NCc1ccc(F)cc1	-1.9%	-8.4%	-118.9*	-0.1%
c1ccc2cc(-c3cc(-c4cc(-c5ccc6ccccc6c5)on4)no3)ccc2c1	-1.7%[13.5 µM]	-6.9%	·	·
CCc1ccccc1NC(=S)N(CCCN1CCOCC1)Cc1cccs1	?	-4.3%	8.8	0.0%
Cc1c(Cl)cccc1NC(=S)NCCC(C)C	-8.4%	-26.4%	?	?

Screens from PubChem.
